# Laboratory results published in PubChem BioAssay AID686979 (National Center for Advancing Translational Sciences (NCATS), 2013).
# In all, about 420,000 compounds went through this assay and about 50,000 (12%) were called active. Inconclusive results (about 26%) are left out. The full list was thinned out, with actives kept by preference. Unmarked numbers belong to inactive results. The call rests on the fitted dose curve; in most records, active means well fitted inhibition curve with a large enough effect; inconclusive means small, poorly fitted or top-dose-only effect; inactive means flat fitted curve, though single readings scatter.
# Experiment: qHTS for Inhibitors of human tyrosyl-DNA phosphodiesterase 1 (TDP1): qHTS in cells in presence of CPT; further: nearly all actives have a fitted effect of over 55% in size
# Details: chicken DT40 Tdp1-/-;hTDP1 cells + 20 nM CPT, ATP luminescence, 48 h; series mostly up to 46.2 µM; activity change, negative = growth inhibition: at the top concentration
# From the text: Human tyrosyl-DNA phosphodiesterase 1 (TDP1) is a novel repair gene, and we propose to use it as a new target for anticancer drug development. TDP1 is not an essential protein, but under treatment with topoisomerase I poison (camptothecin: CPT), TDP1 works as a critical factor for cell survival. To directly identify novel TDP1 inhibitors active in a cellular environment, we have knocked-out the Tdp1 gene in chicken DT40 cells (Tdp1-/-) and generated a complemented counterpart cells that contains a stable transfection of the human TDP1 gene (Tdp1-/-;hTDP1 cells). For the primary screen, Tdp1-/-;hTDP1 cells will be exposed to small molecules in the presence or absence of CPT, and their growth kinetics will be evaluated after 48 hours by measuring ATP activity. […] The hit compounds will then be evaluated in the presence or absence of CPT using Tdp1-/- cells. […] In tertiary assays, biochemical gel-based assays will be used to assess whether the hit compounds specifically target TDP1. To this end, we have screened this cell line against the MLSMR in two primary screens. In one screen we add CPT and in the other we screen in the absence of CPT; this AID represents the screen where CPT was present. NIH Chemical Genomics Center [NCGC] NIH Molecular Libraries Probe Centers Network [MLPCN] MLPCN Grant: MH095538 Assay Submitter (PI): Yves Pommier, NCI
# DT40-hTDP1 cells with 20 nM Camptothecin (add 20 microL of 1 mM CPT stock in 1 L of cell culture medium) were dispensed at 400 cells/5microL/well in tissue culture treated 1536-well white wall/solid bottom assay plates (Greiner Bio-One North America, NC, U.S.A.) using a Multidrop Combi 8 channel dispenser (Thermo Fisher, Waltham, MA, USA). 23 nL compounds and controls were transferred using the pin tool (Kalypsys, San Diego, CA, USA) to the assay plates. The assay plates were then incubated at 37 masculineC for a minimum 48 hr. Three microL of Cell Titer Glo solution was added to the plates and incubated at RT in dark for 30 min. Luminescence was read using ViewLux (Perkin Elmer) with 1 sec exposure slow speed, high gain and 2x binning.
# On the % scale 0 is the no-effect control and ±100 the full control effect; potency means the concentration at half of the fitted maximal effect.
Structure (SMILES),"activity change, negative = growth inhibition [%]",Potency
CCOC(=O)c1c(NC(=O)COC(=O)c2ccc(S(=O)(=O)C(F)F)cc2)sc(C(=O)N(C)C)c1C,-14.4,
Cc1sc2nc(COC(=O)C(NC(=O)c3ccc(Cl)cc3Cl)C(C)C)[nH]c(=O)c2c1C (stereo unspecified),-20.6,
Cc1ccc(NC(=O)c2oc3ccccc3c2C)c([N+](=O)[O-])c1,-17.7,
O=C(NCc1ccncc1)C1CCCN(S(=O)(=O)c2ccc(Br)cc2)C1 (stereo unspecified),-26,
Cc1ccc(NC(=O)C(C)Sc2nnc(C3CC3)n2C2CC2)cc1S(=O)(=O)N1CCOCC1 (stereo unspecified),-20.8,
CC(OC(=O)c1ccc(-n2cnnn2)cc1)C(=O)NCc1ccccc1 (stereo unspecified),2.67,
CCc1nc(-c2cc(S(=O)(=O)N3CCN(c4ccc(OC)cc4)CC3)ccc2OC)no1,-14.5,
C=CCc1cc(S(=O)(=O)c2ccc(O)c(CC=C)c2)ccc1O,-21.5,
COc1ccccc1OCC(=O)OCc1cc(-c2ccco2)on1,-10.3,
CCOc1ccc(N(C)S(=O)(=O)c2cc(-c3cnc(C)o3)ccc2OC)cc1,,25.9 µM (active)
CC(C)(C(=O)N1CCC1(C)C(=O)NS(=O)(=O)c1ccc(Br)cc1)c1ccccc1 (stereo unspecified),-32.2,
Cn1c(=O)c(Sc2ccc(Cl)cc2)c(O)c2ccccc21,5.09,
COCCN(Cc1cc2cc3c(cc2nc1Cl)OCO3)C(=O)c1cccc(C)c1,,7.31 µM (active)
COc1ccc(NS(=O)(=O)c2ccc(F)cc2F)cn1,5.59,
O=C(COc1ccccc1F)Nc1nc(-c2ccccn2)cs1,,5.17 µM (active)
Cc1cc(NC(=O)CCC(=O)N(c2cccc(F)c2)C(C(=O)NC2CCCC2)c2ccncc2)no1 (stereo unspecified),-3.74,
CC1=Nc2cc(C(=O)N3CCC(C)CC3)ccc2Sc2ccc(Cl)cc21,,14.6 µM (active)
CCCCCCCCCCOC(=O)C[N+](C)(C)CC1CCCCC1O (stereo unspecified),-13.4,
COc1cc2c(cc1OC)C(c1ccc(C)o1)CC(=O)N2 (stereo unspecified),10.7,
Fc1ccc2[nH]c3c(N4CCN(Cc5ccc6c(c5)OCO6)CC4)ncnc3c2c1,,2.31 µM (active)
O=C(CNC(=O)[C@@H]1Cc2ccccc2CN1)NC1CCCCC1,-2.66,
CC(C)n1c(-c2ccncc2)n[nH]c1=S,5.83,

Structure (SMILES),"activity change, negative = growth inhibition [%]",Potency
CN1CCN(NC(=O)Nc2ccc(Br)cc2)CC1,-4.59,
Cc1ccc(Cn2c(C)c(C(=O)NCc3ccccc3C(F)(F)F)sc2=O)cc1,-25.2,
Cc1ccc(C(=O)Nc2cccc3ncccc23)cc1[N+](=O)[O-],-22.8,
COc1ccc2c(c1OC)C(=O)N(c1ccc(O)cc1)C2,-0.711,
COc1c(Br)cc2c(C)c(C(=O)N3CCOCC3)oc2c1Br,,20.6 µM (active)
CCOCCn1c(C(C)C)nc2ccccc21,-0.999,
CC1C(=O)Nc2ccccc2N1C(=O)c1ccc(F)cc1F (stereo unspecified),-6.81,
Cc1ccc(NC(=O)c2oc3ccccc3c2NC(=O)Cc2cccs2)cc1,-14.1,
Cc1cc(NC(=O)CN2C(=O)NC(CC(C)C)C2=O)no1 (stereo unspecified),1.11,
COc1ccccc1CC(NC(C)=O)C(=O)NC1CCN(C(=O)Nc2ccccc2Cl)CC1 (stereo unspecified),-0.748,
O=C(Nc1cc(S(=O)(=O)N2CCOCC2)ccc1N1CCOCC1)c1c(F)cccc1Cl,4.69,
COC(=O)c1ccc(CN2CCC(CO)(Cc3ccc(OC)cc3)CC2)cc1,5.36,
O=C(Cn1cc(SCc2cccc(Cl)c2)c2ccccc21)N1CCCCC1,,18.4 µM (active)
CC1(C(=O)NS(=O)(=O)c2ccc(Cl)cc2)CCN1C(=O)CC1CCCC1 (stereo unspecified),-21.5,
CS(=O)(=O)Nc1ccccc1N=C(c1ccccc1)c1ccccc1,6.15,
CCc1ccc(NC(=O)CSc2nc3c([nH]c4ccccc43)c(=O)n2-c2cccc(OC)c2)cc1,-24.3,
CN1CCN(c2ccc(NC(=O)c3cc(Cl)c4c(c3)OCCO4)cc2)CC1,-20.6,
CN(C(=O)CSc1nc2ccccc2n1Cc1ccccc1C#N)c1ccccc1,,14.6 µM (active)
O=C(CCC1CCCC1)N=C1SC2CS(=O)(=O)CC2N1Cc1ccccc1 (stereo unspecified),-18.1,
CCOc1ccc(OCC)c(-c2c(=O)n(OCc3ccc(Cl)cc3)c3ccccc3[n+]2[O-])c1,,7.31 µM (active)
Cc1ccc(C)c(N2CCN(S(=O)(=O)c3ccc4c(c3)oc(=O)n4C)CC2)c1,-18.2,
Cc1ccc(N/C(N)=N/c2nc(C(F)(F)F)cc(C(F)(F)F)n2)cc1,-9.78,

Structure (SMILES),"activity change, negative = growth inhibition [%]",Potency
C[C@H]1CN([C@@H](C)CO)C(=O)Cc2cc(NS(C)(=O)=O)ccc2O[C@@H]1CN(C)CC1CC1,-3.44,
CC(Sc1nnc(COc2ccccc2)n1-c1ccccc1)C(=O)O (stereo unspecified),-7.31,
CN(C)/C=C(\C#N)C(=O)c1cccnc1Oc1cccc(F)c1,3.34,
CC(C)Oc1ccc(CNC(=O)C2CCN(c3nc4ccccc4n(C)c3=O)CC2)cc1,-5.18,
CC(C)OC(=O)c1ccc(NCc2cc(O)ccc2O)cc1Cl,,2.91 µM (active)
Cc1ncc([N+](=O)[O-])n1CCOC(=O)c1ccc(Br)cc1,5.56,
CN(C)CC(C)(C)CNC(=O)c1cc(Br)cc(Br)c1O,-3.33,
O=c1[nH]c2cccnc2n(CCNc2ncc(C(F)(F)F)cc2Cl)c1=O,5.87,
O=C(CSc1ncccn1)N1CCCC1,-6.15,
O=C(CN1CCCCCC1)Nc1ccc(Br)cc1[N+](=O)[O-],-2.9,
COc1cccc(-n2c(=S)sc3c(=O)n(-c4ccccc4C)c(SCC(=O)O)nc32)c1,22,
CS(=O)(=O)c1ccc(Cl)c(NC(=O)COC(=O)c2ncc(Cl)c(Cl)c2Cl)c1,0.632,
Cc1cc(S(=O)(=O)Nc2ccc(C(=O)NCC(c3ccco3)N3CCCC3)cc2)ccc1F (stereo unspecified),-19.1,
O=C(Nc1ccccc1)Nc1ccc(C(F)(F)F)cn1,-14.5,
COc1ccccc1N1CCN(C(=O)c2cc(=O)c3cc(C)cc(C)c3o2)CC1,,0.0052 µM (active)
CCn1c(NC(=O)c2ccccc2)c(-c2cccs2)c(=O)c2ccccc21,,20.6 µM (active)
O=C(NCc1ccccc1)C1CNCC(C(=O)NCc2ccccc2)C1 (stereo unspecified),-5.56,
CC1=NNC(=O)C1CCC(=O)N/N=C\c1ccc(Cl)c(Cl)c1 (stereo unspecified),1.5,
COc1ccc(Cl)cc1NS(=O)(=O)c1cccc(C(=O)NC2CCC(O)CC2)c1 (stereo unspecified),1.8,
Cc1ccc(S(=O)(=O)N(CCc2ccccc2)c2ccc3c(c2)C2CC3CCN2C(=O)OCc2ccccc2)cc1 (stereo unspecified),,20.6 µM (active)
CCNC(=O)Nc1ccc(S(=O)(=O)Nc2cnc(C)nc2C)cc1,-2.56,
CCC(C)(C(=O)Nc1ccccc1C)N(C(=O)CNC(C)=O)c1ccc(C)cc1 (stereo unspecified),2.25,
